Results taken from PubChem BioAssay.
The source made the active and inactive calls.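 Rule for the calls, unless noted: active = fluorescence slope after compound addition differing from the mean of all screened samples at 99.7% confidence, in either direction; inactive = the rest.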

Columns and labels:
[1] = inhibitors of TNFa-induced NFkB p65 translocation, primary screen, imaging, HUVEC, MLSMR starter and 10KST1 sets (AID 438;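 active = inhibition above 20% together with a positive visual image hit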;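 note: compound added about 3h40 before a 20 min TNFalpha stimulation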;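 for inhibition: signal is the nuclear over cytoplasmic p65 intensity ratio per well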); details: HUVEC TNFa-induced p65 nuclear translocation; cell count: measured here: nuclei count (cytotoxicity indicator), at 2.08 µM; inhibition: at 2 µM, stronger effect = higher value, 0% TNFa-plus-vehicle, 100% no-TNFa wells
[2] = inhibitors of mutant huntingtin aggregation, primary screen, imaging, exon1htt(103Q)mCFP cells, high-content imaging (AID 483;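 active = visual image review flags a hit and inhibition of aggregation exceeds 20%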;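 note: compound exposure lasted 3 days before fixation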;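 for nuclei count: percent of the per-plate median nuclei count of sample wells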); details: exon1htt(103Q)mCFP cell line, aggregate imaging, at 2 µM; inhibition of aggregation: stronger effect = higher value; nuclei count: measured here: cell count, toxicity
[3] = inhibitors of E-selectin induction by TNFa, primary screen, imaging, HUVEC, immunofluorescence, MLSMR starter and 10KST1 sets (AID 487;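 active = visually confirmed hit in the image check and inhibition above 20%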;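 for inhibition: signal is fraction of cell area covered by stained E-selectin grains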;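 for nuclei count: 100% = median nuclei count of all wells on the same plate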); details: HUVEC TNFalpha-induced E-selectin immunofluorescence imaging, at 2 µM; inhibition: stronger effect = higher value; nuclei count: measured here: cell number, toxicity
[4] = target: Voltage-gated potassium channel subunit beta-2 (Rattus norvegicus) (UniProt P62483); assay: KvBeta enzyme negative modulators, primary screen, biochemical, NADPH fluorescence (AID 622;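 active = fluorescence slope higher than the sample average by over 3 SD, cut at about -0.22 in these data, passing the limit was not always enough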;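 note: slope of raw intensity against log time taken from 70 to 1610 s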); details: recombinant KvBeta, 4-cyanobenzaldehyde reduction, at 10 µM, stronger effect = higher value
[5] = target: Voltage-gated potassium channel subunit beta-2 (Rattus norvegicus) (UniProt P62483); assay: KvBeta positive modulators, primary screen, biochemical, NADPH fluorescence (AID 623;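 active = NADPH fluorescence slope more negative than the mean of all samples by about 3 SD, 99.7% confidence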;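 note: fluorescence intensity change per second fitted from 20 to 320 s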); details: Recombinant KvBeta, NADPH fluorescence decrease slope, 10 min; at 10 µM; stronger effect = lower value
[6] = target: Alpha-2C adrenergic receptor (Homo sapiens) (UniProt P18825); assay: modulators of alpha2C/GIRK thallium flux, primary screen, cell-based, HEK293 alpha2C/GIRK1/2 (AID 624); details: thallium flux BTC fluorescence, at 10 µM, actives lie on both sides;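 note: slope of fluorescence ratio to pre-addition baseline per second over 15 to 24 s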
[7] = inhibitors of Sendai virus-induced IRF3 signaling, primary screen, TLR/RLR signaling modifier project, cell-based, Sendai virus stimulus, luciferase, 10K MLSCN set (AID 602276;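 active = inhibition at or above 50% at 10 µM; inactive = inhibition below 50%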;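 note: firefly luciferase from ISG56 promoter only with Renilla not read in this screen; 0% = Sendai virus plus DMSO and 100% = medium plus DMSO without virus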); details: HEK293 RL24 IRF3 luciferase reporter, at 10 µM, stronger effect = higher value
[8] = inhibitors of poly I:C-induced TLR3 signaling, primary screen, cell-based, poly I:C stimulus, luciferase, 10K MLSCN set (AID 602277;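 active = inhibition of the reporter signal at or above 50%; inactive = inhibition below 50%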); details: HEK293-TLR3 RL24 IRF3 luciferase reporter, at 10 µM, stronger effect = higher value

Sequence of Voltage-gated potassium channel subunit beta-2 (Rattus norvegicus) (P62483 whole entry, looked up): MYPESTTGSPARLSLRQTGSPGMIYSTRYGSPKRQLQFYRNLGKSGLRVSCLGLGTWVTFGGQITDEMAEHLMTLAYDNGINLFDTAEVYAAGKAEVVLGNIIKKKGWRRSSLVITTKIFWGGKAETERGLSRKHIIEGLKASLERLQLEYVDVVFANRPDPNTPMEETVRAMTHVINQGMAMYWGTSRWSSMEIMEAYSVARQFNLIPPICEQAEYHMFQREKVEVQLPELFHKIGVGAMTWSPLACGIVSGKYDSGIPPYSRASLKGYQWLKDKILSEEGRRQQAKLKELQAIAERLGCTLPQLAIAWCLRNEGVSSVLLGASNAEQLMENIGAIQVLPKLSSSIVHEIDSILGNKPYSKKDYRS
Sequence of Alpha-2C adrenergic receptor (Homo sapiens) (P18825 whole entry, looked up): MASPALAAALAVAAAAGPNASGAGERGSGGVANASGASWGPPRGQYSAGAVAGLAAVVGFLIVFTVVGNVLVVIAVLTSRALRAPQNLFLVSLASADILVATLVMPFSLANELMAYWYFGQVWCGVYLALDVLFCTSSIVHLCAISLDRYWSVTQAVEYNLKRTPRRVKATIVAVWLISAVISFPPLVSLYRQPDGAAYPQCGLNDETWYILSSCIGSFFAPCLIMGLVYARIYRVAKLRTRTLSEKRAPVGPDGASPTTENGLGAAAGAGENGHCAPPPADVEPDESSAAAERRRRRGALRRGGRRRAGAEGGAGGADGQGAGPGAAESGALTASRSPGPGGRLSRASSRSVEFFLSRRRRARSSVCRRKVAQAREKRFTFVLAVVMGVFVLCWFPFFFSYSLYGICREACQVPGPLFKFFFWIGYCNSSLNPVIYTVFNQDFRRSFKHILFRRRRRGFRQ

| SMILES | cell count [1] | inhibition [1] | inhibition of aggregation [2] | nuclei count [2] | inhibition [3] | nuclei count [3] | fluorescence slope [4] | NADPH fluorescence slope [5] | slope [6] | inhibition [7] | inhibition [8] |
| --- | --- | --- | --- | --- | --- | --- | --- | --- | --- | --- | --- |
| COc1cccc(C2C(C(N)=O)=C(C)Nc3nc(CCCO)nn32)c1OC (stereo not drawn) | 480 | 5% (inactive) | 11.5% (inactive) | 102% | -24.5% (inactive) | 94.1% | -0.455 (inactive) | -2.8e-05 (inactive) | 0.00572 (inactive) | -11.2% (inactive) | 7.06% (inactive) |
| Cn1c2c(c(=O)n(C)c1=O)C(CC(=O)Nc1ccccc1)C(=O)N2 (stereo not drawn) | 604 | -3.5% (inactive) | -2.9% (inactive) | 72% | -81.2% (inactive) | 152% | -0.597 (inactive) | -3.5e-05 (inactive) | 0.00726 (inactive) | 10.9% (inactive) | 22.4% (inactive) |
| CCc1c(C)nc2ncnn2c1NCCc1ccc(OC)c(OC)c1 | 447 | -1.6% (inactive) | -8% (inactive) | 95.4% | 7.1% (inactive) | 97.7% | -0.323 (inactive) | -7.8e-05 (inactive) | 0.00477 (inactive) | 8.69% (inactive) | -1.81% (inactive) |
| CSc1nc2ccccc2c(=O)n1N | 618 | 7.8% (inactive) | 12.4% (inactive) | 90.5% | 28.4% (inactive) | 84.2% | -0.404 (inactive) | -1.3e-05 (inactive) | 0.00832 (inactive) | 13% (inactive) | 19% (inactive) |
| CCN(Cc1ccccc1)C(c1ccncc1)c1nnnn1C(C)(C)C (stereo not drawn) | 618 | 11.6% (inactive) | -32% (inactive) | 122% | -42.3% (inactive) | 116% | -0.606 (inactive) | -3.2e-05 (inactive) | 0.0048 (inactive) | 17.8% (inactive) | 21.6% (inactive) |
| Cc1nnc(SCC(=O)N2c3ccccc3CC2C)s1 (stereo not drawn) | 528 | -31.1% (inactive) | 5.8% (inactive) | 55.7% | -46.9% (inactive) | 136% | -0.521 (inactive) | -5.2e-05 (inactive) | 0.00417 (inactive) | 4.91% (inactive) | -5.96% (inactive) |
| COc1ccc(Oc2c(C)oc3cc(OC(=O)N4CCOCC4)ccc3c2=O)cc1 | 770 | -4.9% (inactive) | 11.1% (inactive) | 95.2% | -28.1% (inactive) | 112% | -0.402 (inactive) | 2.6e-05 (inactive) | 0.00567 (inactive) | 3.22% (inactive) | -6.73% (inactive) |
| COc1ccc(C(CNC(=O)c2cc(C)oc2C)N2CCOCC2)cc1 (stereo not drawn) | 711 | -0.8% (inactive) | -5.3% (inactive) | 103% | -140% (inactive) | 145% | -0.609 (inactive) | -9.2e-06 (inactive) | 0.00615 (inactive) | 11.1% (inactive) | 15.8% (inactive) |
| O=C(Nc1cccnc1)c1cccc(NC(=O)c2ccco2)c1 | 350 | 1.5% (inactive) | -3.4% (inactive) | 104% | 13.4% (inactive) | 115% | -0.446 (inactive) | 6.3e-05 (inactive) | 0.00622 (inactive) | 16.9% (inactive) | 22.4% (inactive) |
| COc1cccc(C2C(C(N)=O)=C(C)Nc3nc(-c4ccccc4Cl)nn32)c1 (stereo not drawn) | 804 | -4% (inactive) | -14.6% (inactive) | 93.9% | -48.3% (inactive) | 110% | -0.416 (inactive) | -9.2e-05 (inactive) | 0.00547 (inactive) | 12.6% (inactive) | 40.8% (inactive) |
| CC(C)C(OC(=O)c1ccco1)C(=O)NCc1ccccc1 (stereo not drawn) | 489 | 5% (inactive) | -10.8% (inactive) | 108% | -122% (inactive) | 126% | -0.443 (inactive) | 2.2e-05 (inactive) | 0.00599 (inactive) | 11.3% (inactive) | 10.5% (inactive) |
| O=C(CC(=O)c1cc(Cl)ccc1O)c1ccccc1 | 435 | 3.8% (inactive) | -1.9% (inactive) | 99.3% | -68.1% (inactive) | 126% | -0.41 (inactive) | 2.8e-05 (inactive) | 0.00798 (inactive) | -30.5% (inactive) | -67.7% (inactive) |
| O=C(CCSc1nc(-c2ccco2)cc(C(F)(F)F)n1)NCCc1ccccc1 | 491 | -8.3% (inactive) | -16.1% (inactive) | 106% | 23.2% (inactive) | 104% | -0.387 (inactive) | -3.6e-05 (inactive) | 0.00564 (inactive) | -7.29% (inactive) | -52.7% (inactive) |
| COc1cc(/C=N/n2cnnc2)ccc1OCC(=O)N1CCOCC1 | 378 | -0.8% (inactive) | -5.1% (inactive) | 125% | -4.3% (inactive) | 112% | -0.245 (inactive) | 7.4e-07 (inactive) | 0.00585 (inactive) | 5.73% (inactive) | 19.7% (inactive) |
| CCOC(=O)c1cc2c(=O)n3cccc(C)c3nc2n(CCOC)c1=NC(=O)c1ccncc1 | 397 | -0.2% (inactive) | -15.8% (inactive) | 100% | -4.6% (inactive) | 96.5% | -0.346 (inactive) | -4.3e-05 (inactive) | 0.00713 (inactive) | 16.8% (inactive) | 12.5% (inactive) |
| COc1cccc2cc(C(=O)C3=C(O)C(=O)N(CCCN4CCOCC4)C3c3ccncc3)oc12 (stereo not drawn) | 463 | 0.9% (inactive) | -8.5% (inactive) | 103% | -14.9% (inactive) | 120% | -0.478 (inactive) | -7.1e-05 (inactive) | 0.00372 (inactive) | -11.8% (inactive) | 10.6% (inactive) |
| Cc1cccc(NC(=O)Cn2c(=O)n(C)c3ccccc32)c1 | 350 | -3.7% (inactive) | 2.6% (inactive) | 107% | -17.7% (inactive) | 107% | -0.417 (inactive) | 9.1e-06 (inactive) | 0.011 (inactive) | 9.53% (inactive) | 9.37% (inactive) |
| COCCCNC(=O)C1CCN(C(=O)Nc2ccc(Cl)cc2)CC1 | 577 | 5% (inactive) | 18.9% (inactive) | 96.2% | 33.6% (inactive) | 82.1% | -0.457 (inactive) | 1.1e-05 (inactive) | 0.00588 (inactive) | 11.2% (inactive) | 34.3% (inactive) |
| N#CCCN(C(=O)Nc1ccc(Cl)cc1)c1ccccc1 | 355 | -2.1% (inactive) | -8.5% (inactive) | 98.6% | -15.7% (inactive) | 99.7% | -0.632 (inactive) | 2.2e-05 (inactive) | 0.00361 (inactive) | -5.26% (inactive) | -52.7% (inactive) |
| CCOC(=O)c1ccc2nc(C)c3c(c2c1)OC(C)C3 (stereo not drawn) | 308 | -13% (inactive) | 1.1% (inactive) | 94.2% | 9% (inactive) | 122% | -0.349 (inactive) | 1.7e-05 (inactive) | 0.00348 (inactive) | -5.44% (inactive) | 20.2% (inactive) |
| Cc1ccc(N2CCN(CCc3nc4cc(NS(C)(=O)=O)ccc4n3C)CC2)cc1 | 322 | 7% (inactive) | 2% (inactive) | 90.6% | 21.6% (inactive) | 122% | -0.531 (inactive) | -3.7e-05 (inactive) | 0.00789 (inactive) | -11.6% (inactive) | -19.7% (inactive) |
| O=C(O)c1cc(Cl)c(Cl)cc1C(=O)N1CCCC1 | 291 | 0% (inactive) | 14.8% (inactive) | 88.1% | 7% (inactive) | 104% | -0.311 (inactive) | 4.1e-07 (inactive) | 0.00644 (inactive) | 9.27% (inactive) | 22.8% (inactive) |
| CC(C)NC(=O)CSCc1ccccc1Cl | 350 | 12.5% (inactive) | 6.1% (inactive) | 100% | -0.7% (inactive) | 110% | -0.5 (inactive) | -1.3e-05 (inactive) | 0.00508 (inactive) | 9.82% (inactive) | 0.78% (inactive) |
| COc1ccc(OC)c(CNC(=O)COc2cc(=O)n(C)c3ccccc23)c1 | 367 | 4.3% (inactive) | -8.1% (inactive) | 105% | 18% (inactive) | 100% | -0.349 (inactive) | -7.1e-06 (inactive) | 0.00576 (inactive) | 6.07% (inactive) | 6.23% (inactive) |
| CCCC(NC(=O)c1ccccc1)c1nc2ccccc2n1Cc1ccc(C(=O)OC)o1 (stereo not drawn) | 722 | 5.5% (inactive) | 7.1% (inactive) | 105% | -91.8% (inactive) | 119% | -0.372 (inactive) | -3.2e-06 (inactive) | 0.00315 (inactive) | 0.936% (inactive) | 16.6% (inactive) |
| COCCNC(=O)CCc1nc(-c2ccccc2)no1 | 294 | -5% (inactive) | -9.3% (inactive) | 103% | -98.3% (inactive) | 123% | -0.504 (inactive) | 2.6e-05 (inactive) | 0.00646 (inactive) | 18.6% (inactive) | 16.3% (inactive) |
| CC1=Nn2c(nnc2-c2ccccn2)SC1 | 378 | 4.8% (inactive) | -0.1% (inactive) | 68.5% | -158% (inactive) | 198% | -0.443 (inactive) | -4.3e-05 (inactive) | 0.00557 (inactive) | 7.81% (inactive) | 11.5% (inactive) |
| CCc1nc(N)c(C#N)c(-c2ccc(OC)c(OC)c2)c1C | 628 | -4.4% (inactive) | -13.8% (inactive) | 98.5% | -37% (inactive) | 111% | -0.384 (inactive) | 1e-05 (inactive) | 0.00633 (inactive) | 16.9% (inactive) | 21.8% (inactive) |
